We go through 40 compounds from PubChem BioAssay (NCATS).

Results filed as inconclusive are left out. Active and inactive are the calls of the source. Calls follow the shape of the dose curve; as a rule, active = well fitted inhibition curve with a large enough effect; inconclusive = small, poorly fitted or top-dose-only effect; inactive = no such curve, though single readings can be large or run the other way.
% is scaled to controls: 0 for no effect and ±100 for the full control effect.

A short description of this assay: Primary qHTS for small molecule stabilizers of the endoplasmic reticulum resident proteome: Secreted ER Calcium Modulated Protein (SERCaMP) assay (AID 1508630). As to conditions: SH-SY5Y GLuc-SERCaMP (Gaussia luciferase released on ER calcium loss) secretion, thapsigargin, luminescence; series mostly up to 38.4 µM; activity change, negative = inhibition: at the top concentration. The source says:
Assay Provider: Brandon K. Harvey Ph.D.
National Institute on Drug Abuse, National Institutes of Health, Baltimore, MD
Endoplasmic reticulum (ER) dysregulation is associated with human pathologies including neurodegenerative, cardiovascular, muscular, and diabetic conditions. Maintenance of ER calcium is critical for functions of the ER and its depletion can lead to loss of ER resident proteins, in a process termed exodosis. Therapeutic compounds capable of attenuating the redistribution of ER proteins under pathological conditions may slow or stop disease progression. To identify such compounds, we performed a quantitative high-throughput screen (qHTS) using the SERCaMP assay, which monitors secretion of ER resident proteins triggered by calcium depletion.
SERCaMP was initially developed as a reporter of ER calcium homeostasis using a Gaussia luciferase with a modified signal peptide and carboxy-terminus (GLuc-SERCaMP), modifications that confer secretion of the reporter in response to ER calcium depletion (Henderson et al., 2014). The assay was used to screen 9,501 compounds, including a collection of drugs approved by the FDA (US), EMA (EU), NHI (Japan), and HC (Canada) regulatory agencies (Huang et al., 2011). Since the SERCaMP reporter reflects the exodosis phenomenon (Trychta et al., 2018a), compounds identified in the screen have the potential to prevent exodosis by different mechanisms such as stabilizing ER calcium or augmenting ERS retrieval.
1. Henderson, M.J., Wires, E.S., Trychta, K.A., Richie, C.T., and Harvey, B.K. (2014). SERCaMP: a carboxy-terminal protein modification that enables monitoring of ER calcium homeostasis. Mol Biol Cell 25, 2828-2839.
2. Huang, R., Southall, N., Wang, Y., Yasgar, A., Shinn, P., Jadhav, A., Nguyen, D.T., and Austin, C.P. (2011). The NCGC pharmaceutical collection: a comprehensive resource of clinically approved drugs enabling repurposing and chemical genomics. Sci Transl Med 3, 80ps16.
3. Trychta, K.A., Back, S., Henderson, M.J., and Harvey, B.K. (2018a). KDEL Receptors Are Differentially Regulated to Maintain the ER Proteome under Calcium Deficiency. Cell Rep 25, 1829-1840 e1826.
SEQUENCE No. (1, 2, 3, etc.); […] (e.g., Cells, Incubation, Reagent, etc.); VALUE and DESCRIPTION.
1; Reagent; 5 uL; 1000 SH-SY5Y cells per wells
3; Compound; 23 nL; Control inhibitor / compound library
5; Reagent; 100 nM; Thapsigargin
7; Reagent; 1 uL; 0.5x coelenterazine
8; Detection; Luminescence; ViewLux imaging system
NOTES (numbers refer to sequence above)
1; SH-SY5Y human neuroblastoma cells stably expressing GLuc-SERCaMP (SH-SY5Y-GLuc-ASARTDL) cells were seeded in 1,536 well white tissue culture treated plates (Corning, Cat# 7464) in DMEM-high glucose-sodium pyruvate (ThermoFisher Scientific, Cat #10569) supplemented with 10% bovine growth serum (Hyclone), 10 U/ml penicillin (Gibco), 10 ug/ml streptomycin (Gibco), and 20 mM HEPES.
2; Assay plates were incubated for 5 hour at 37C in a humidified incubator containing 5% CO2.
3; qHTS libraries (23 nl, final concentrations of 1.53 uM, 7.67 uM, 38.3 uM) or controls (neutral control: DMSO, positive control: dantrolene) were added using a Kalypsis pin-tool Robotic System equipped with 1536 pinheads.
4; Cells were then incubated for 16 hours at 37C, 5% CO2.
5; Thapsigargin was added at 100 nM to deplete ER calcium stores.
6; Cells were incubated for 4 hour (37 °C, 5% CO2)
7; Gaussia luciferase in the medium was measured by adding 1 ul of 0.5x coelenterazine (final concentration 0.07x) prepared in Gaussia Luciferase Glow Assay Buffer (Pierce), without addition of the Cell Lysis Buffer Reagent.
8; Luminescence was measured using a ViewLux […] CCD imaging system (Perkin Elmer) equipped with clear filters. […] The same controls were also used for the calculation of the Z' factor, a measure of assay quality control, as previously described (Zhang et al., 1999). […]
On to `CSCC[C@@H](NC(=O)[C@@H](Cc1ccccc1)NC(=O)CNC(=O)CNC(=O)[C@@H](N)Cc1ccc(O)cc1)C(=O)O`, for which the “activity change, negative = inhibition” value is 40% (inactive).
The same measure, in the same setting: with `CCCCCC[C@H]1C(=O)O[C@H](C)[C@H](NC(=O)c2cccc(NC=O)c2O)C(=O)O[C@@H](C)[C@@H]1OC(=O)CC(C)C` the figure was 7.44% (inactive).
The same measure, in the same setting: with `CS(=O)(=O)c1ccc(C(=O)C2C(=O)CCCC2=O)c([N+](=O)[O-])c1` the figure was -22.2% [at 76.3 µM] (inactive); with `CC(=Cc1csc(C)n1)[C@@H]1C[C@H]2O[C@]2(C)CCC[C@H](C)[C@@H](O)[C@@H](C)C(=O)C(C)(C)[C@@H](O)CC(=O)O1`, 73% (inactive); with `CC(=O)N(C)c1cccc(-c2ccnc3c(C(=O)c4cccs4)cnn23)c1`, -0.709% (inactive).
In the case of `CC(C)NC(C)Cc1ccc(I)cc1` (stereo not given), the “activity change, negative = inhibition” value was -4.75% (inactive).
`Cc1nccc2c1[nH]c1ccccc12`: the Potency result was “inactive”.
On to `O=[N+]([O-])c1ccc([As](=O)(O)O)cc1`, for which the “activity change, negative = inhibition” value was -14.2% (inactive).
The same measure, in the same setting: with `O=C(O)COc1ccccc1` the figure was -26.7% (inactive); with `c1cc2c(cc1[C@H]1OC[C@H]3[C@H]1CO[C@H]3c1ccc3c(c1)OCO3)OCO2`, 17.8% (inactive).
Still for that read-out and setting: with `C=C[C@@H]1CN2CCC1C[C@@H]2[C@@H](O)c1ccnc2ccccc12` (stereo not given in full) the figure was 130% (inactive).
Still for that read-out and setting: with `C[C@@H]1CC[C@H]2[C@@H](C)C(=O)O[C@@H]3O[C@@]4(C)CC[C@H]1[C@]32OO4` the figure was -83.8% (inactive).
Take `CCCN1CCO[C@@H]2c3cc(O)ccc3OC[C@H]21`: the Potency result was “inactive”.
Turning to `Cc1c(C(=O)Nc2cccc(C(F)(F)F)c2)cc(-c2ccccc2)n1CCCN1CCOCC1`, the “activity change, negative = inhibition” value is 10.2% (inactive).
`Cc1c(N)nc([C@H](CC(N)=O)NC[C@@H](N)C(N)=O)nc1C(=O)N[C@H](C(=O)N[C@@H](C)[C@H](O)[C@@H](C)C(=O)N[C@@H](C(=O)NCCc1nc(-c2nc(C(=O)NCCC[S+](C)C)cs2)cs1)[C@@H](C)O)C(O[C@H]1O[C@H](CO)[C@H](O)[C@@H](O)[C@@H]1O[C@H]1O[C@H](CO)[C@@H](O)[C@H](OC(N)=O)[C@H]1O)c1cnc[nH]1` (stereo not given in full): the “activity change, negative = inhibition” value is 55.5% (inactive).
Same read-out and setting: with `COc1ccc(CC2NCCc3cc(OC)c(OC)cc32)cc1OC` (stereo not given) the figure was 101% (inactive).
On the same count and under the same terms, with `CC(=O)Nc1ccc(OC[C@](C)(O)C(=O)Nc2ccc([N+](=O)[O-])c(C(F)(F)F)c2)cc1` the figure was 92.8% (inactive); with `CC(=CCCC1=CCC(C2=CC(=O)OC2O)OC1O)CCC1=C(C)CCCC1(C)C` (stereo not given), 0% (inactive).
Same read-out and setting: with `CC(C)(C)C(O)C(Oc1ccc(Cl)cc1)n1cncn1` (stereo not given) the figure was -9.26% [at 76.3 µM] (inactive).
On to `COc1ccc2c(c[n+](C)c3c4cc5c(cc4ccc23)OCO5)c1OC`, for which the Potency result is “inactive”.
For `Cc1[nH]nc2ccc(-c3cncc(OC[C@@H](N)Cc4c[nH]c5ccccc45)c3)cc12`, the “activity change, negative = inhibition” value is 41.5% (inactive).
Still for that read-out and setting: with `CC[C@@H]1[C@@H](C)O[C@@](O)([C@@H](C)[C@H](O)[C@H](C)[C@H]2OC(=O)C=CC=C[C@@H](C)[C@@H]([C@@H](C)[C@@H](O)[C@H](C)[C@@]3(O)C[C@H](O[C@H]4C[C@H](O)[C@H](O)[C@H](C)O4)[C@H](CC)[C@@H](C)O3)OC(=O)C=CC=C[C@@H]2C)C[C@H]1O[C@H]1C[C@H](O)[C@H](O)[C@H](C)O1` the figure was 171% (inactive).
Consider `CCOP(=O)(OCC)C(C)NC(=O)N(CCCl)N=O` (stereo not given), for which the “activity change, negative = inhibition” value is 0% (inactive).
Still for that read-out and setting: with `C1=C2CCCN[C@H]2[C@@H]2C[C@H]1[C@@H]1CCCCN1C2` the figure was 41% (inactive).
The same measure, in the same setting: with `CO[C@H]1CCC(O[C@H]2C[C@H]([C@]3(C)CC[C@]4(C[C@H](O)[C@@H](C)[C@@H]([C@@H](C)C=C(C)C(=O)[C@H](C)C[C@H](C)C(=O)O)O4)O3)O[C@]3(O[C@@H]([C@H]4O[C@@](O)(CO)[C@H](C)C[C@H]4C)C[C@H]3C)[C@H]2C)O[C@H]1C` (stereo not given in full) the figure was 183% (inactive); with `COC(=O)[C@@H](N)CCCN=C(N)N[N+](=O)[O-]`, 54.4% (inactive).
The same measure, in the same setting: with `Fc1cc(Br)ccc1CBr` the figure was -29.8% (inactive); with `CC(O)CN1CCN(CC(=O)[O-])CCN(CC(=O)[O-])CCN(CC(=O)[O-])CC1.[Gd+3]` (stereo not given), -8.8% (inactive).
On to `O=C1CCC[C@@H]2[C@H]3CCCN4CCC[C@@H](CN12)[C@@H]34`, for which the “activity change, negative = inhibition” value was 54.5% (inactive).
Regarding `S=C(NC1CCCCC1)N1CCC(c2cnc[nH]2)CC1`, the Potency entry is “inactive”.
Same read-out and setting: with `NCCc1c[nH]c2ccc(O)cc12` the entry was “inactive”.
Same read-out and setting: with `C[C@@H](N)Cc1cnc[nH]1` the entry was “inactive”.
With `N#C[C@H](O[C@@H]1O[C@H](CO[C@@H]2O[C@H](CO)[C@H](O)[C@H](O)[C@H]2O)[C@H](O)[C@H](O)[C@H]1O)c1ccccc1`, the “activity change, negative = inhibition” value is 74.4% (inactive).
With `c1ccc2sc(C3(N4CCCCC4)CCCCC3)cc2c1`, the Potency result was “inactive”.
Same read-out and setting: with `CC[C@@]1(O)C(=O)OCc2c1cc1n(c2=O)Cc2cc3ccccc3nc2-1` the entry was “inactive”.
On to `CCCN1CCC[C@H](c2cccc(O)c2)C1`, for which the “activity change, negative = inhibition” value was -11.7% (inactive).
Turning to `NC1CC1c1ccccc1` (stereo not given), the Potency entry is “inactive”.
For `CCC(=O)OC1CCC2C3CCC4=CC(=O)CC[C@@]4(C)C3CC[C@]12C` (stereo not given in full), the “activity change, negative = inhibition” value was 20.9% (inactive).
The same measure, in the same setting: with `CC1(C)CC/C(=C/c2ccc(Cl)cc2)C1(O)Cn1cncn1` (stereo not given) the figure was 24.9% [at 76.3 µM] (inactive); with `CO/C=C(/C(=O)OC)c1ccccc1Oc1cc(Oc2ccccc2C#N)ncn1`, 89.7% [at 76.3 µM] (inactive).
